# Experimental data from PMC4336329 (PLoS ONE, 2015).
# Hit rate of the full screen: of about 310,000 compounds, about 14,000 (4.5%) showed an effect of 50% or more. The effect is printed as a negative number. For the sample, strong results were picked, then their nearest neighbours and some compounds at random.
# Target: human ether-à-go-go-related gene (hERG) potassium channel (human, UniProt Q12809)
# Assay: primary screen, population patch clamp on CHO cells stably expressing hERG; higher = less effect of the substance
# 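Also: peak tail current of the secondary pulse compared with the same well before compound.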
# human ether-à-go-go-related gene (hERG) potassium channel, sequence (Q12809 whole entry, looked up): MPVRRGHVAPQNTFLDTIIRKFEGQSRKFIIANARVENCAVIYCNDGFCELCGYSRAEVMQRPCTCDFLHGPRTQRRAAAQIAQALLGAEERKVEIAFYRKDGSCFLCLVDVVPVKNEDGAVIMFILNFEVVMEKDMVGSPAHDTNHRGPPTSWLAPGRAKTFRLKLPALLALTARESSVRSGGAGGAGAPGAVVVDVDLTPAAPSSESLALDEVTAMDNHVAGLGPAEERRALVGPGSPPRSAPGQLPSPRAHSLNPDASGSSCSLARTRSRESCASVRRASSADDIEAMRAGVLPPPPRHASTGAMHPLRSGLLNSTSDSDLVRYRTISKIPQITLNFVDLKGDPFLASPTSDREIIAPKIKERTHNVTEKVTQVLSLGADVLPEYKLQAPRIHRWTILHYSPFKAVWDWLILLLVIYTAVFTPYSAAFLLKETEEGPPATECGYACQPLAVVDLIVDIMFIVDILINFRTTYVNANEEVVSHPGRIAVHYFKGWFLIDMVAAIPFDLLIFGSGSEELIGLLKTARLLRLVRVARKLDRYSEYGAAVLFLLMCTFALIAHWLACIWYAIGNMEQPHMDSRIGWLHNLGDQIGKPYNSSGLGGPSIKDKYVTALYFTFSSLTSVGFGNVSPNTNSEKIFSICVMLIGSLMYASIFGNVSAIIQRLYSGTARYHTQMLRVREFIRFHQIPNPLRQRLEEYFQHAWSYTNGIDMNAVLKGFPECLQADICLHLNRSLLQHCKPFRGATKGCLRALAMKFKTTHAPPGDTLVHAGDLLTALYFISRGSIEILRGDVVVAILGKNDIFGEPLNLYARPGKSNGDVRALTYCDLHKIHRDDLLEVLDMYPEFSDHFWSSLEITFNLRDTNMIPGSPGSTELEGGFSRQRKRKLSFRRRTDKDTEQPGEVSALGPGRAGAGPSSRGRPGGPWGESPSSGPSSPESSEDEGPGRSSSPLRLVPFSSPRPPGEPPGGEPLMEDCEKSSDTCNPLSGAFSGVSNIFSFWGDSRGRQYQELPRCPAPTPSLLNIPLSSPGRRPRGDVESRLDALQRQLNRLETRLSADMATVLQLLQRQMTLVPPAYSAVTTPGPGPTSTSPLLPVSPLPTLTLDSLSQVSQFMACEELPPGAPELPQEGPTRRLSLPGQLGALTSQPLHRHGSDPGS
row,SMILES,"hERG current change (%, negative = inhibition) at 10uM [%]"
1,O=C(CN1CCC(n2nnc3cc(F)ccc32)CC1)NC1CCCCC1,-32.8
2,COc1ccccc1-n1cnc2cc(NS(=O)(=O)c3ccc(Br)cc3)ccc21,-3.3
3,CC(C)(C)NC(=O)CSC(=Nc1ccc(F)cc1)NC#N,-72.3
4,OC1CCN(C(c2ccc3ncccc3c2)c2nnnn2C2CCCCC2)CC1 (stereo not shown),-31.8
5,Br.COC(=O)COc1ccc(C(=O)Cn2c(NCCCO)nc3ccccc32)cc1,-2.45
6,O=c1[nH]c(O)c(/C=C2\C=Nc3ccccc32)[nH]1,20.9
7,CCC(=O)Nc1ccc(N2CCN(CC)CC2)c(Cl)c1,-3.56
8,CCOC(=O)C1(CCOc2ccccc2)CCN(Cc2cnc(SC)nc2)CC1,-72.2
9,Cc1ccc(CC(=O)N2CC(C)OC(C)C2)cc1 (stereo not shown),9.85
10,CC(=NCCCn1ccnc1)c1c(C)[nH]n(-c2ccc([N+](=O)[O-])cc2)c1=O,-69.3
11,O=C(CCNC(=O)c1ccc(Br)cc1)NCc1ccccc1F,-13
12,CC1CCN(CCCNC(=O)CCNC(=O)Cn2cnc3ccccc3c2=O)CC1,20.5
13,Cc1nc(NCCCO)c(C#N)c2c1COC(C)(C)C2,-15
14,Cc1ccc(Cl)cc1NS(=O)(=O)c1ccc2oc(=O)ccc2c1,-25.7
15,O=C(CN1CCN(S(=O)(=O)c2ccc(F)cc2)CC1)Nc1ccc2c(c1)OCCO2,-10.9
16,O=C(C1Cc2ccccc2CN1S(=O)(=O)c1ccc(F)cc1)N1CCOCC1 (stereo not shown),-18
17,CN(Cc1ccccc1F)C(=O)c1ccc(NS(=O)(=O)c2ccc3[nH]c(=O)[nH]c3c2)cc1,6.14
18,CC(=O)Nc1ccc(N(C(=O)Cc2c[nH]c3ccccc23)C(C(=O)NC2CCCCC2)c2ccco2)cc1 (stereo not shown),-13.1
19,CCN(CC)CCCNC(=O)C1CCN(C(=O)c2cc3sccc3n2Cc2ccc(F)cc2)CC1,-2.11
20,COCCCNC(=O)c1cn(-c2cccc(OC)c2)c(=O)c2ccccc12,18.1
21,Cc1ccc(Cn2c(=O)c3c(nc4n3CCN4Cc3ccco3)n(C)c2=O)cc1,-17.9

row,SMILES,"hERG current change (%, negative = inhibition) at 10uM [%]"
1,C=CCN(CC=C)CCOc1ccc(C)cc1[N+](=O)[O-].O=C(O)C(=O)O,-47.3
2,Cc1c(Cl)cccc1NC(=O)CSc1nc2ncc(Cl)cc2[nH]1,17.7
3,Cl.Clc1ccccc1CSC1=NCCCN1,0.0434
4,O=C1CNC(=O)/C(=C\c2ccccc2)N1,11.8
5,O=C(CN1CCOCC1)NCC(=O)Nc1ccc(Br)cc1C(=O)c1ccccc1,-37.1
6,CN(C)CCNc1ncnc2oc(-c3ccccc3)c(-c3ccccc3)c12,-60.7
7,CCN(CC(=O)NCc1ccc(F)cc1)C(=O)C1CCN(C(=O)Nc2ccccc2)CC1,-7.79
8,CC1=C(C(=O)OCc2ccccc2)C(c2ccsc2)NC(=O)N1C (stereo not shown),-37.7
9,O=C(NCc1ccco1)c1sc2ccccc2c1Cl,-9.84
10,CCOC(=O)N/N=C/C=C/c1ccccc1,1.98
11,Cc1ccc2nc(N(CCCN(C)C)C(=O)CN3C(=O)c4ccccc4C3=O)sc2c1.Cl,-47.5
12,O=C(c1nn(Cc2ccccc2)c(=O)c2ccccc12)N1CCN(C/C=C/c2ccccc2)CC1,-57.7
13,CCc1noc(C)c1C(=O)Nc1ccc(Cl)c(S(=O)(=O)N2CCCCC2)c1,-71.2
14,CC(C)c1ccc(/C=N\NC(=O)c2ccc(Cn3cccn3)o2)cc1,-42
15,COc1ccc(CCN(C)Cc2c(O)ccc3cc(Br)ccc23)cc1OC,-59.5
16,Cc1cc(C)n(-c2ccc(NC(=O)C3CCCCN3C(=O)c3sccc3C)cc2)n1 (stereo not shown),14.5
17,O=S(=O)(c1ccccc1)N(CC(O)COc1ccccc1)c1ccccc1 (stereo not shown),-26.6
18,COc1ccccc1NC(=O)CSc1nnc(COc2ccc(Cl)cc2)n1Cc1ccco1,-12.7
19,O=C(CN1CCOCC1)NCCc1ccccc1,16.4
20,CC(C)CCn1c(=O)c2ccccc2n2c(CCC(=O)NCC3CCCO3)nnc12 (stereo not shown),-1.79
21,COc1ccccc1N1CCN(CCCNC(=O)Cn2ncc3c([nH]c4ccccc43)c2=O)CC1,-68.6

row,SMILES,"hERG current change (%, negative = inhibition) at 10uM [%]"
1,Cc1ccc(S(=O)(=O)Nc2cc(C(=O)O)ccc2N2CCCCC2)cc1,9.4
2,Cc1ccn2c(NC3CCCC3)c(-c3ccncc3)nc2c1,-10.2
3,O=C(N[C@@H]1C[C@H]2CC[C@@H]1C2)c1ccco1,4.88
4,O=C(Cn1ncc2c([nH]c3ccccc32)c1=O)NCCCN1CCN(c2ccccc2)CC1,-21.5
5,O=C(NC1CCCC1)C(=O)N(Cc1cccnc1)C(C(=O)NC1CCCC1)c1ccco1 (stereo not shown),19.6
6,Cc1c(NS(=O)(=O)c2cccc(C(=O)Nc3ccccc3)c2)c(=O)n(-c2ccccc2)n1C,-11
7,COc1ccc(/C=N/NC(=O)CCn2c3ccccc3c3ccccc32)cc1O,5.18
8,CC(C)c1cccc(C(C)C)c1OC(=O)[C@H]1OC(C(C)(C)C)=C[C@@H]1c1ccccc1,-6.97
9,O=C(OCC(=O)N1N=C(c2ccc(Cl)cc2)CC1c1ccco1)c1ccco1 (stereo not shown),27.4
10,O=C(NCCCN1CCOCC1)c1ccc([N+](=O)[O-])cc1[N+](=O)[O-],10.5
11,O=S(=O)(Cc1ccccc1)N1CCC(N2CCN(c3ccccc3)CC2)CC1,-22.7
12,CC(NC(=O)c1cc(S(=O)(=O)N(C)C)ccc1Cl)c1ccc(-n2ccnc2)cc1 (stereo not shown),-76.8
13,CN(C)CCN(C(=O)c1ccccc1Cl)c1nc2c(Cl)cccc2s1.Cl,-34.1
14,COc1cccc(CC(=O)N2CCC(n3nccc3NC(=O)C3CC3)CC2)c1,32
15,CC(C)CC(COCc1cccc(C(F)(F)F)c1)N1CCN(C(=O)c2cccc(C(F)(F)F)c2)CCC1=O (stereo not shown),-12
16,COc1cc(C(=O)NC2CCCCC2)ccc1OC1CCN(C(C)=O)CC1,7.63
17,COc1ccccc1NC(=O)COc1ccc(Br)cc1CNC1CCCC1,-53.2
18,CC(C)(CNC(=O)c1cc(Cl)c(O)c(Cl)c1)N1CCCCC1,4.69
19,Cc1oc(-c2ccc(Cl)cc2)nc1CN1CCCC(C(=O)NC2CC2)C1 (stereo not shown),-81.3
20,O=C(O)c1cc([N+](=O)[O-])ccc1C(=O)Nc1ccccc1,12.7
21,O=C(OCCOCCN=C1NS(=O)(=O)c2ccccc21)C1CC(=O)N(c2ccccc2)C1 (stereo not shown),13.1

row,SMILES,"hERG current change (%, negative = inhibition) at 10uM [%]"
1,COc1ccccc1C(CCN(Cc1cccs1)C(C)=O)c1ccco1 (stereo not shown),-2.93
2,Cc1cc(C)cc(NC(=O)CSc2nc(=O)n(CCCN3CCOCC3)c3c2CCCC3)c1,-55.2
3,O=C(O)c1cccc(Cn2c(Cl)c(/C=N/NC(=O)c3ccco3)sc2=O)c1,38.3
4,CCOc1ccc(NC(=O)c2nc(SCC)ncc2Cl)cc1,15
5,COc1ccc(OCC(O)CNC(=O)Nc2cc(C)cc(C)c2)cc1 (stereo not shown),0.613
6,COc1ccc2oc(C)c(C(=O)NN)c2c1,-1.4
7,c1ccc(Nc2nc(N3CCNCC3)nc(N3CCOCC3)n2)cc1,-43
8,Cc1ccc2nc(N(CCCN(C)C)C(=O)c3ccc(Br)s3)sc2c1.Cl,-44.3
9,O=C(CN1CCN(S(=O)(=O)c2ccc(Cl)cc2)CC1)NC(=O)NC1CCCCC1,-27.7
10,CC(CCc1ccccc1)NC(=O)CNC(=O)COc1ccccc1 (stereo not shown),-0.873
11,CCOc1ccc(/C=N/N2C(=O)C(CC(=O)Nc3ccc(F)cc3F)SC2=NC)cc1OC (stereo not shown),3.82
12,C/C(=N\NC(=O)C(C)Sc1ccccc1)c1ccc([N+](=O)[O-])cc1 (stereo not shown),-3.27
13,COc1cccc(OCC(O)CN2CCN(c3ccccn3)CC2)c1.Cl (stereo not shown),-12.7
14,Cc1noc(C)c1CSCC(=O)N1CCN(c2ccc([N+](=O)[O-])cc2)CC1,-76.8
15,C=CCc1ccccc1OCC(O)CN(C(C)C)C(C)C.Cl (stereo not shown),-59.2
16,CCCNC(=O)C(Cc1cccc(C#N)c1)NC(=O)c1ccc(C#N)cc1 (stereo not shown),-55.9
17,Cc1cc(C)n2nc(SCC(=O)NC3CCCCC3)nc2n1,1.68
18,CC(NCc1ccc(S(N)(=O)=O)cc1)C(=O)Nc1cc([N+](=O)[O-])ccc1Cl (stereo not shown),-45.8
19,COc1ccc(NC(=O)C2=C(C)Nc3ncnn3C2c2ccccc2C(F)(F)F)c(OC)c1 (stereo not shown),2.77
